“And” between values parts separate entries of the source, which are not always exact repeats. Equal entries are not always repeated. Records with an inconclusive call do not appear. The source made the active and inactive calls. Calls follow the shape of the dose curve; as a rule, active = well fitted curve in the direction sought with a large enough effect in the repeat runs; inconclusive = weak or mixed curves; inactive = no such curve, though single readings can be large; an effect the other way counts as inactive or inconclusive.
Assays:
[1] = qHTS assay to identify small molecule antagonists of the retinoid acid receptor (RAR) signaling pathway - cell viability counter screen (AID 1159551); also: nearly all actives have a fitted effect of over 35% in size
In short: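 In this counter screen, the RARE-luciferase line C3RL4 was exposed for 6 h at 37 C and 5% CO2 to compounds with retinol at 1 uM final. Cellular ATP, read by luminescence, served as the viability measure.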

[2] = qHTS assay to identify small molecule antagonists of the retinoic acid receptor (RAR) signaling pathway (AID 1159552; also: nearly all actives have a fitted effect of over 50% in size)
In short: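 C3RL4 RARE-luc cells, overnight plating; retinol 1 uM final added right after compound; 6 hr 37 C; luciferase read at 30 min RT.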

[3] = qHTS assay to identify small molecule agonists of the retinoic acid receptor (RAR) signaling pathway (AID 1159553); also: potency is read from the fitted curve at half-maximal effect
In short: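 In this cell-based screen, 1,000 C3RL4 cells per well were cultured overnight, dosed with test chemicals in DMSO for 6 hr, and assessed for RARE luciferase luminescence.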

[4] = qHTS assay to identify small molecule antagonists of the estrogen related receptor (ERR) signaling pathway from Tox21 library - cell viability counter screen (AID 1224834); also: nearly all actives have a fitted effect of over 30% in size; also: potency is read from the fitted curve at half-maximal effect
In short: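 Counter screen run in ERR cells (2,000 cells/well): cells pre-incubated 6 h, then treated with compounds for 17.5 h at 37 C. Fluorescence was read 30 min after CellTiter-Fluor addition.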
% is scaled to controls: 0 for no effect and ±100 for the full control effect.

CN(C)N
inactive: Potency [1] | Potency [2] | Potency [3] | Potency [4]

CC(Cl)C(=O)O (stereo unspecified)
inactive: Potency [1] | Potency [2] | Potency [3] | Potency [4]

CCCCCl
inactive: Potency [1] | Potency [2] | Potency [3] | Potency [4]

c1ccc2c(c1)sc1ccccc12
inactive: Potency [1] | Potency [2] | Potency [3] | Potency [4]

O=C(O)COc1cc(Cl)c(Cl)cc1Cl
inactive: Potency [1] | Potency [2] | Potency [3] | Potency [4]

O=CC=O
inactive: Potency [1] | Potency [2] | Potency [3] | Potency [4]

OC[P+](CO)(CO)CO
inactive: Potency [1] | Potency [2] | Potency [3] | Potency [4]

CCCCCBr
inactive: Potency [1] | Potency [2] | Potency [3] | Potency [4]

N#CC(C#N)=C(C#N)C#N
inactive: Potency [1] | Potency [2] | Potency [3] | Potency [4]

CCC1(CC)C(=O)NC(=O)NC1=O
inactive: Potency [1] | Potency [2] | Potency [3] | Potency [4]

O=C(O)C(F)(F)C(F)(F)C(F)(F)C(F)(F)C(F)(F)F
inactive: Potency [1] | Potency [2] | Potency [3] | Potency [4]

Nc1cc(Cl)cc(C(=O)O)c1Cl
inactive: Potency [1] | Potency [2] | Potency [3] | Potency [4]

CCOC(=O)c1cncn1C(C)c1ccccc1 (stereo unspecified)
inactive: Potency [1] | Potency [2] | Potency [3] | Potency [4]

CCCCCCCCCCCCCCCl
inactive: Potency [1] | Potency [2] | Potency [3] | Potency [4]

FC(F)OC(F)(F)C(F)Cl (stereo unspecified)
inactive: Potency [1] | Potency [2] | Potency [3] | Potency [4]

Clc1ccccc1
inactive: Potency [1] | Potency [2] | Potency [3] | Potency [4]

CCN(C(C)=O)c1cccc(-c2ccnc3c(C#N)cnn23)c1
inactive: Potency [1] | Potency [2] | Potency [3] | Potency [4]

COC(=O)C1(O)c2ccccc2-c2ccccc21
inactive: Potency [1] | Potency [2] | Potency [3] | Potency [4]

C=CC(C)(CCC=C(C)C)OC(=O)c1ccccc1N (stereo unspecified)
inactive: Potency [1] | Potency [2] | Potency [3] | Potency [4]

CCOP(=S)(OCC)Oc1ccc(S(C)=O)cc1 (stereo unspecified)
inactive: Potency [1] | Potency [2] | Potency [3] | Potency [4]

CCOC(=O)NC(O)C(Cl)(Cl)Cl (stereo unspecified)
inactive: Potency [1] | Potency [2] | Potency [3] | Potency [4]

C1CS1
inactive: Potency [1] | Potency [2] | Potency [3] | Potency [4]

O=S(=O)(Cl)Cl
inactive: Potency [1] | Potency [2] | Potency [3] | Potency [4]

C=CCc1ccccc1O
inactive: Potency [1] | Potency [2] | Potency [3] | Potency [4]

OCCCl
inactive: Potency [1] | Potency [2] | Potency [3] | Potency [4]

COc1ccc(C(O)(c2cncnc2)C2CC2)cc1 (stereo unspecified)
inactive: Potency [1] | Potency [2] | Potency [3] | Potency [4]

O=C(NC(=O)c1cc(F)c(F)cc1Cl)Nc1cc(F)ccc1N1CCC(C(=O)O)CC1
inactive: Potency [1] | Potency [2] | Potency [3] | Potency [4]

CCC(C)Cl (stereo unspecified)
inactive: Potency [1] | Potency [2] | Potency [3] | Potency [4]

Nc1c(Br)cc(Br)c2c1C(=O)c1ccccc1C2=O
inactive: activity change, negative = cytotoxicity [1] 0.857% [at 19 µM] | activity, negative = inhibition [2] 12.6% [at 19 µM] | Potency [3] | viability change, negative = cytotoxic [4] -5.59% [at 19 µM]

Nc1ccc2c(c1)Cc1ccccc1-2
inactive: Potency [1] | Potency [2] | Potency [4]
active: Potency [3] 10.8 µM

O=P(OCC(Br)CBr)(OCC(Br)CBr)OCC(Br)CBr (stereo unspecified)
active: Potency [4] 49.2 µM and 51.7 µM
inactive: Potency [1] | Potency [2] | Potency [3]

CC(C)(C)OOC(C)(C)CCC(C)(C)OOC(C)(C)C
inactive: Potency [1] | Potency [2] | Potency [3] | Potency [4]

Cc1nnc(-c2ccccc2)c(=O)n1N
inactive: Potency [1] | Potency [2] | Potency [3] | Potency [4]

C=CCc1ccc(OC(=O)Cc2ccccc2)c(OC)c1
inactive: Potency [1] | Potency [2] | Potency [3] | Potency [4]

— PubChem BioAssay (Tox21)
